Compound activity (PubChem BioAssay)
A selection: hits, their analogues and other compounds. The true share with any hit is near 0.49%.
IDH1 R132H inh – human IDH1 R132H inhibition | IDH1-R132H enzyme, NADPH consumption, diaphorase/resazurin fluorescence | Potency, µM (series often up to 76.6 µM), for the others: at the top dose activity change, negative = inhibition, most hits filed as inhibitors | actives 0.093% (n = 390,000); further: potency means the concentration at half of the fitted maximal effect; on the % scale 0 is the no-effect control and ±100 the full control effect; nearly all actives have a fitted effect of over 65% in size
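IDH1-R132H (0.5 ug/mL) preincubated 30 min with compound, then NADPH (0.016 mM) and alpha-KG (2 mM) added; 80 min at RT, pH 7.5. Remaining NADPH coupled via diaphorase/resazurin to fluorescence (540/590 nm); concentration-response curves normalized to no-enzyme control.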
PGK inhibitor – T. brucei PGK inhibition. PGK/GAPDH coupled, Kinase-Glo luminescence, 60 min. AID 602233. Potency, µM (highest dose often 57.5 µM), for the others: top-dose activity change, negative = inhibition, usual class: inhibitors. actives 0.043% (n = 380,000); further: potency means the concentration at half of the fitted maximal effect; on the % scale 0 is the no-effect control and ±100 the full control effect; nearly all actives have a fitted effect of over 60% in size
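Recombinant glycosomal PGK reaction used 1,3-bisphosphoglycerate generated in-well by GAPDH (100nM final) in 100mM TEA pH 7.6, 5mM MgCl2, 0.01% Tween-20. After 60 minutes at room temperature, ATP was read by Kinase-Glo Plus luminescence end-point.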
Pin1 inh – inhibitors of human Pin1; Q13526; Pin1 FP peptide displacement, HiFluor488, 10 min; Potency, µM (titrated, usually from 115 µM), without a hit: top-dose activity, negative = inhibition, hits mostly inhibitors; actives 0.009% (n = 390,000); AID 504891; active means well fitted inhibition curve with a large enough effect in the polarisation, with a control signal flat, not every such curve was filed as active; inconclusive means small, poorly fitted or top-dose-only effect, or effect the other way, or a change in a side signal; inactive means no such curve, though single readings can be large or run the other way; the % refers to the polarisation; further: potency means the concentration at half of the fitted maximal effect; on the % scale 0 is the no-effect control and ±100 the full control effect
Target sequence (Q13526 whole entry, looked up): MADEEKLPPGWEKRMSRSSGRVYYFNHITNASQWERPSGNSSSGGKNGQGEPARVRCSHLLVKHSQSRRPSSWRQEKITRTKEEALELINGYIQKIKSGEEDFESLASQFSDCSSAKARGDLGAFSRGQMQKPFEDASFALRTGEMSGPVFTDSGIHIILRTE
LDHA inh – blocks human lactate dehydrogenase A. P00338. purified LDHA, NADH/diaphorase-resazurin fluorescence; hits give low values. activity change, % (values are at about 110 or 230 µM). actives 0.15% (n = 480,000); in the data active means activity change below about -30%; inconclusive means mostly about -25% to -30%;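 further: plate controls were DMSO wells for no effect and wells without enzyme for full effect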
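LDH5 2 nM; NADH 0.06 mM, pyruvate 0.2 mM; 200 mM Tris pH 7.4, EDTA, Tween-20; 5 min RT. Detection: diaphorase 0.133 mg/mL + resazurin 37 µM, fluorescence ex540/em590 at 0 and 20 min; normalized to enzyme-free and DMSO wells.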
Vif-A3G inh – Vif-A3G binding inhibition; HeLa A3G-eYFP + Vif (tagged APOBEC3G with the HIV-1 protein that degrades it), YFP fluorescence, overnight; AID 602310; Potency, µM (top dose mostly 46.1 µM), for the others: at the top dose activity, negative = active, hits mostly inhibitors; actives 0.076% (n = 410,000); further: potency means the concentration at half of the fitted maximal effect; on the % scale 0 is the no-effect control and ±100 the full control effect; nearly all actives have a fitted effect of over 60% in size
Target sequence (Q9HC16 whole entry, looked up): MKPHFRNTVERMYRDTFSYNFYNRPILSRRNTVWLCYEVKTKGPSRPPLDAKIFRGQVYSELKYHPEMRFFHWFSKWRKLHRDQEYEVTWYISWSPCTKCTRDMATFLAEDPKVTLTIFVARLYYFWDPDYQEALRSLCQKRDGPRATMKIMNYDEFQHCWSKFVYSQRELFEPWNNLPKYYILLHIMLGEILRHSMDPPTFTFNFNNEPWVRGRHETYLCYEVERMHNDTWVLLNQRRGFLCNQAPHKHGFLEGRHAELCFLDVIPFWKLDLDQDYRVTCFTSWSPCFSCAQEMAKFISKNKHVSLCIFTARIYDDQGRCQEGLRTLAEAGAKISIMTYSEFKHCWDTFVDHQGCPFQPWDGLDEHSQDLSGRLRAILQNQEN
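HeLa cells stably expressing Vif and C-terminally eYFP-tagged A3G, seeded overnight at 37 deg C, then exposed to compound by pintool overnight at 37 deg C. Rise in yellow fluorescence (Ex 488/Em 500-530, Acumen) marks blocked Vif-driven A3G degradation.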
Vif-APOBEC3F blk – inhibitors of Vif-A3F interaction | HeLa A3F-eYFP + Vif (tagged APOBEC3F with the HIV-1 protein that degrades it), YFP fluorescence increase | Potency, µM (highest dose often 46.1 µM), for the others: top-dose activity, negative = active | actives 0.2% (n = 390,000); further: potency means the concentration at half of the fitted maximal effect; % of control where 0% means no effect; nearly all actives have a fitted effect of over 65% in size
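Fluorescence increase (Ex 488/Em 500-530) after overnight compound treatment at 37 deg C flags inhibition of Vif-driven A3F-eYFP loss in stable HeLa A3F-eYFP/Vif cells seeded overnight beforehand.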
IDH1 autofl – counter-screen for mutant IDH1 inhibitors: fluorescence interference. inhibition of signal, % at 51.2 µM. shares compounds with IDH1 R132H inh. 750 tested, under 10 active. Resorufin detection reagent fluorescence interference, cell-free;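 further: 0% = wells with normal resorufin and full inhibition = wells lacking resorufin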
WT IDH1 inh – selectivity of mutant IDH1 inhibitors: human wild-type IDH1; shares compounds with IDH1 R132H inh; WT IDH1 enzyme, NADPH diaphorase/resazurin fluorescence; Potency, µM (series often up to 115 µM), without a hit: top-dose activity change, negative = inhibition, usual class: inhibitors; actives 9% (n = 750); AID 623995;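 further: potency means the concentration at half of the fitted maximal effect; 0% = full WT IDH1 enzyme control and full inhibition = no enzyme wells; nearly all actives have a fitted effect of over 55% in size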
mIDH1 confirm – confirmation of human mutant IDH1 inhibitors; shares compounds with IDH1 R132H inh; IDH1 R132H enzyme, NADPH diaphorase/resazurin fluorescence; Potency, µM (top dose mostly 76.6 µM), for inactives: top-dose activity change, negative = inhibition, hits mostly inhibitors; actives 83% (n = 750); AID 624002; further: potency means the concentration at half of the fitted maximal effect; nearly all actives have a fitted effect of over 50% in size
The depositor's hits bear a star; i = inactive; ? = inconclusive; . = no result given. Unless noted, the call rests on the fitted dose curve; in most records, active means well fitted curve in the direction sought with a large enough effect; inconclusive means small, poorly fitted or top-dose-only effect, or another doubt; inactive means no such curve, though single readings can be large; an effect the other way counts as inactive or inconclusive.

SMILES	IDH1 R132H inh	PGK inhibitor	Pin1 inh	LDHA inh	Vif-A3G inh	Vif-APOBEC3F blk	IDH1 autofl	WT IDH1 inh	mIDH1 confirm
CC(=O)N1CCc2c(sc3c2c(=O)n(-c2ccccc2)c(=O)n3Cc2cccc(C(F)(F)F)c2)C1	22µM*	-5%	9%	2	-9%	0%	-12	7.9µM*	11µM*
Cc1ccccc1C1=C/C(=C(\SS/C(C(=O)c2ccc(OCC(=O)O)c(Cl)c2Cl)=C2\C=C(c3ccccc3C)SS2)C(=O)c2ccc(OCC(=O)O)c(Cl)c2Cl)SS1	12µM*	?	.	-14	4%	0%	1	0%	40µM*
Cc1cccc(-c2noc(-c3ccco3)n2)c1	.	.	.	7	.	.	.	.	.
O=C(Nc1cccc(C(F)(F)F)c1)C1=C(c2ccccc2)S(=O)(=O)CCO1	.	.	.	0	.	.	.	.	.
Cc1nc2nc(SCC(=O)c3ccc(Cl)cc3)[nH]c2cc1Br	.	.	.	1	.	.	.	.	.
COc1ccccc1CN1CCN(Cc2ccc3ccccc3c2)CC1	8%	-3%	-1%	-19	6%	-2%	.	.	.
O=C(Cn1cnc2sc(-c3ccccc3)cc2c1=O)NCc1ccccc1	5%	i	?	-22	?	-7%	.	.	.
Cc1ccc(OCCCN2C(=O)C(=O)c3cccc(C)c32)cc1	5%	-7%	-7%	-1	4%	6%	.	.	.
CSc1ccc(C2c3c(-c4ccccc4O)n[nH]c3C(=O)N2Cc2ccncc2)cc1 (configuration not stated)	40µM*	2%	4%	-5	-18%	-4%	0	4%	28µM*
C=CS(=O)(=O)c1ccc(Oc2ccc(S(=O)(=O)C=C)cc2)cc1	32µM*	i	22%	-9	?	-10%	1	?	11µM*
CCOC(=O)N1CCN(Cc2nc3c(c(=O)[nH]c(=O)n3C)n2CCOC)CC1	.	.	.	-1	.	.	.	.	.
Cc1ccc2c(c1)/C(=N/N1C(=O)c3ccccc3C1=O)C(=O)N2	46µM*	13%	1%	4	-2%	1%	1	6%	7.9µM*
O=C(OCCOc1ccccc1)c1ccc2nccnc2c1	.	.	.	7	.	.	.	.	.
O=C(Cn1cc(S(=O)(=O)Cc2ccccc2F)c2ccccc21)Nc1ccc(F)c(Cl)c1	-13%	-3%	?	-9	-4%	0%	.	.	.
CCN1CC(CN(C)Cc2nc(C3CC3)no2)Oc2ccccc21 (configuration not stated)	.	.	.	-24	.	.	.	.	.
Cc1ccc(N=C2NC(=O)/C(=C\c3ccco3)S2)cc1	1%	-4%	1%	1	-6%	0%	.	.	.
Cc1ccc(C(=O)OC(C)C(=O)NC(=O)NC2CCCCC2)c(O)c1 (configuration not stated)	.	.	.	-1	.	.	.	.	.
Cc1ccc(NCC(O)Cn2c3ccccc3n3c(=O)cc(C)c(C#N)c23)cc1Cl (configuration not stated)	.	.	.	8	.	.	.	.	.
CCOc1ccc(-c2nc3ccc(C)cc3c(C(=O)O)c2C)cc1	.	.	.	0	.	.	.	.	.
O=C(CCl)N1CCN(S(=O)(=O)c2ccc3ccccc3c2)CC1	52µM*	-2%	0%	-4	-11%	10%	4	-9%	20µM*
CCOc1ccc(OCCCCOc2cccc(Br)c2)cc1	.	.	.	7	.	.	.	.	.
CCn1cc(S(=O)(=O)c2ccccc2)c(=O)c2cc(F)c(N3CCCCCC3)cc21	?	13%	13%	-1	2%	-3%	2	5%	20µM*
COc1cc(/C=C2\SC(=Nc3ccccc3)N(Cc3ccco3)C2=O)ccc1OC(C)C(=O)O (configuration not stated)	-5%	2%	-17%	-15	1%	-14%	.	.	.
Cc1cc(NC(=O)CCC(=O)N(c2cccc(F)c2)C(C(=O)NC2CCCC2)c2ccccc2)no1 (configuration not stated)	46µM*	-9%	-1%	-4	0%	-28%	0	-10%	16µM*
Nc1nc(Nc2cccc(F)c2)nc(NCc2ccco2)c1[N+](=O)[O-]	?	i	4%	-3	-15%	5%	-5	4%	32µM*
Cc1cccc2cc3c(N)c(C(=O)N4CCOCC4)sc3nc12	7%	-3%	?	-7	?	22µM*	.	.	.
